OTUD3 block: inhibitors of human OTUD3 deubiquitinase; OTU domain-containing protein 3 (Homo sapiens), Q5T2D3; purified OTUD3, Ub-rhodamine fluorescence, 2 h; inhibition, % at 25 µM; hit rate 0.7% among 47,000
USP7 inh: inhibitors of human USP7 deubiquitinase. purified USP7, Ub-rhodamine cleavage fluorescence. inhibition, % at 20 µM. hit rate 0.3% among 47,000
USP10 block: inhibitors of human USP10 deubiquitinase; Ubiquitin carboxyl-terminal hydrolase 10 (Homo sapiens), Q14694; purified USP10, Ub-rhodamine fluorescence, 60 min; AID 1645856, 2021; hit rate 1.1% among 47,000; inhibition, % at 20 µM
UCHL1 block: inhibitors of human UCHL1 deubiquitinase; Ubiquitin carboxyl-terminal hydrolase isozyme L1 (Homo sapiens), P09936; purified UCHL1, Ub-rhodamine cleavage fluorescence; inhibition, % at 20 µM; hit rate 0.2% among 47,000
* = called active by the depositor. Compounds with a hit are over-represented: about 1.5% of the library has one in this group of screens. Rule as the data show it: active = inhibition above about 30%; inactive = the rest.

SMILES	OTUD3 block	USP7 inh	USP10 block	UCHL1 block
CC(C)=CCc1c(O)cc2c(c1C)OC(=O)c1c(C)c(Cl)c(O)c(CO)c1O2	21.1	14.5	47.9*	4.5
COc1ccc(NC(=O)c2cc(-c3cccnc3)n[nH]2)cc1Cl	8.9	2.4	8.7	1.6
CC/C=C\C/C=C\C/C=C\CCCCCCCC(=O)O	72.9*	41.3*	54.0*	34.8*
Nc1c(-c2nc(-c3ccccc3Cl)no2)nnn1-c1ccc(Cl)cc1	3.7	56.4*	60.2*	12.4
COc1ccc(OC)c(C2=NO[C@]3(C(=O)Nc4ccccc43)[C@H]2C(=O)c2ccc(OC)c(OC)c2)c1	1.2	5.4	3.0	84.6*
c1ccc(CCNc2nn3c(-c4cccnc4)cnc3s2)nc1	11.6	9.2	3.5	3.7
O=C(Nc1c2c(nn1-c1ccc([N+](=O)[O-])cc1)CSC2)c1c(F)cccc1F	20.3	0.0	34.2*	4.1
O=C(CN1CCC(Nc2nc(C(F)(F)F)cc(=O)[nH]2)CC1)NC(c1ccccc1)c1ccccc1	-17.4	-5.5	3.0	1.5
COc1cc(O)c2c(=O)cc(C)oc2c1CC=C(C)C	1.0	4.1	10.4	4.8
CC1CCN(c2nnc(-c3nc(C4CC4)no3)c3ccccc23)CC1	31.0*	-3.5	13.0	5.4
CCCCC[C@H](O)/C=C/C=C/CCCCCCCC(=O)O	21.1	-6.5	12.1	0.0
COc1cc(OC)c(NC(=O)c2cc(-c3ccccn3)n[nH]2)cc1Cl	4.8	22.4	39.9*	5.8
O=C(CCn1c(=O)c2sccc2n(Cc2ccc([N+](=O)[O-])cc2)c1=O)NCc1ccccc1	44.1*	20.8	39.2*	10.1
O=C(COc1ccc(Cl)cc1Cl)Nc1ccc2[nH]c(=O)[nH]c2c1	7.0	20.6	31.0*	-0.1
O=C(CCn1c(=O)c2ccccc2n(Cc2ccccc2F)c1=O)NCc1ccco1	-3.1	-25.8	38.7*	7.0
COc1ccc(-c2nn(-c3ccccc3)c3[nH]c(=O)c(CNc4ccc5c(c4)OCCO5)cc23)cc1OC	-3.5	30.6*	23.3	16.5
O=C(COC(=O)c1ccc(Cl)cc1)Nc1ccc2[nH]c(=O)[nH]c2c1	16.3	12.4	7.5	3.7
CC1OC2CC(O)C1(O)C1=C2C(O)=C(C(N)=O)C(=N)C1=O (stereo not given)	51.0*	-33.6	35.8*	52.0*
CC(C)NC(=O)N1CCC2(CC1)CN(Cc1cccnc1)CC21CCN(C)C1=O (stereo not given)	-27.2	-7.2	-6.6	-10.9
Fc1ccc(CNc2nn3c(-c4cccnc4)cnc3s2)cc1	-3.0	-16.4	4.8	-0.7
Clc1ccc2oc(-c3cccs3)nc2c1	-2.2	-32.3	5.3	-1.0
Cc1nn(-c2ccc(F)cc2)c(C)c1S(=O)(=O)N1CCN(c2ccccn2)CC1	21.1	35.7*	4.8	6.4
CCOC(=O)c1cc2c(ccn2-c2ccc(F)cc2)n1CC(=O)Nc1ccc2c(c1)OCCO2	-1.4	5.0	37.3*	-2.6
Cc1cc(C)nc(N(C(=O)C2CC2)c2ccccc2C(F)(F)F)n1	9.5	2.3	0.8	2.7
O=C(Nc1nc2c(s1)COCC2)c1cc(-c2ccco2)[nH]n1	64.0*	-38.5	-6.1	-14.7
O=C(Nc1ccc2c(c1)OCCO2)C1CCC(Cn2cnc3ccccc3c2=O)CC1 (stereo not given)	11.2	1.7	50.9*	6.0
N#Cc1ccc(C(=O)N(Cc2ccccc2)c2ccccn2)cc1	6.3	-0.5	0.8	2.5

Screening results: PubChem, Buhrlage Lab, Dana-Farber Cancer Institute and Novartis Institutes for BioMedical Research (Cambridge, Mass)
